Laboratory results: the supplement of paper PMC8975748
Counter-ions that a name gives are not always drawn.

Tested on: Saccharomyces cerevisiae BY4741 SeMeCo community
Test: z-score of subpopulation abundance vs DMSO median, subpopulation auxotrophic for HUM; higher = larger share of this subpopulation than in DMSO controls
Settings: 10 µM; 24 h; SM minimal medium; subpopulation (auxotrophy): HUM
Description: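 Fluorescent four-plasmid SeMeCo (self-establishing metabolically cooperating S. cerevisiae BY4741 community; plasmids pH-mRuby2, pL-mWasabi, pU-eCFP, pM-TagRFP657) was grown 24 h in minimal SM medium with each Selleck FDA-approved drug at 10 µM in 384-well plates. Cells were fixed and imaged by high-content confocal microscopy. For each auxotrophic subpopulation (and the prototroph), a z-score gives the deviation from the DMSO vehicle-control population median.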

Going from `C=C[C@H]1CN2CC[C@H]1C[C@H]2[C@H](O)c1ccnc2ccccc12` [Cinchonidine] to `CCC1=C[C@H]2CN3CCc4c([nH]c5ccccc45)[C@](C(=O)OC)(C2)[C@H]13` [Catharanthine], the “z-score of subpopulation abundance” value falls from 0.48 to 0.29.

Compared with `CC1(C)SC2C(N)C(=O)N2C1C(=O)O` (centres undefined) [6-Aminopenicillanic acid], `CC(=O)OCC1=C(C(=O)O)N2C(=O)C(N)C2SC1` (centres undefined) [7-Aminocephalosporanic acid] is lower in “z-score of subpopulation abundance” value: 0.65 for the first, 0.03 for the second.

Going from `CCN(C)C(=O)Oc1cccc([C@H](C)N(C)C)c1` [Rivastigmine] to `CN(C)C(=O)Oc1ccc[n+](C)c1` [Pyridostigmine Bromide], the “z-score of subpopulation abundance” value falls from 0.66 to 0.11.

Going from `CC[N+](C)(CC)CCOC(=O)C(O)(c1ccccc1)c1ccccc1` [Methylbenactyzine Bromide] to `CC(C)N(CCC(C(N)=O)(c1ccccc1)c1ccccn1)C(C)C` (centres undefined) [Disopyramide], the “z-score of subpopulation abundance” value rises from -0.8 to -0.19.

First: CN(C)[C@@H]1C(=O)C(C(N)=O)=C(O)[C@@]2(O)C(=O)C3=C(O)c4c(O)cccc4[C@@](C)(O)[C@H]3[C@H](O)[C@@H]12 [Oxytetracycline Dihydrate]
Second: C=C(C)[C@H]1Cc2c(ccc3c2O[C@@H]2COc4cc(OC)c(OC)cc4[C@@H]2C3=O)O1 [Rotenone (Barbasco)]
The “z-score of subpopulation abundance” value of the first is lower: -0.79 for the first, 0.94 for the second.

Going from `COc1ccc2c(c1)[C@]13CCCC[C@@H]1[C@H](C2)N(C)CC3` [Dextromethorphan hydrobromide hydrate] to `COc1ccc(C(CN(C)C)C2(O)CCCCC2)cc1` (centres undefined) [Venlafaxine HCl], the “z-score of subpopulation abundance” value falls from 0.2 to 0.07.

Going from `CN(C)[C@@H]1C(=O)C(C(N)=O)=C(O)[C@@]2(O)C(=O)C3=C(O)c4c(O)cccc4[C@@](C)(O)[C@H]3[C@H](O)[C@@H]12` [Oxytetracycline (Terramycin)] to `CC[C@H]1[C@@H]2C[C@H]3[C@@H]4N(C)c5ccccc5[C@]45C[C@@H]([C@@H]2[C@H]5O)N3[C@@H]1O` [Ajmaline], the “z-score of subpopulation abundance” value falls from -0.11 to -0.48.

Going from `CN1C(=O)COc2c(C(=O)NC3CN4CCC3CC4)cc(Cl)cc21` (centres undefined) [Azasetron HCl] to `CN1c2ccccc2C(NCCCCCCC(=O)O)c2ccc(Cl)cc2S1(=O)=O` (centres undefined) [Tianeptine sodium], the “z-score of subpopulation abundance” value falls from 0.35 to -0.16.

First: COc1ccc2[nH]cc(CCN)c2c1 [5-Methoxytryptamine]
Second: NCC(O)c1ccc(O)cc1 (racemic) [(+,-)-Octopamine HCl]
The “z-score of subpopulation abundance” value of the first is higher: 0.46 for the first, -0.21 for the second.

Going from `CN[C@@H]1[C@@H](O)[C@@H](O[C@@H]2[C@@H](O)[C@H](O[C@H]3O[C@H](CN)CC[C@H]3N)[C@@H](N)C[C@H]2N)OC[C@]1(C)O.CN[C@@H]1[C@@H](O)[C@@H](O[C@@H]2[C@@H](O)[C@H](O[C@H]3O[C@H]([C@@H](C)N)CC[C@H]3N)[C@@H](N)C[C@H]2N)OC[C@]1(C)O.CN[C@@H]1[C@@H](O)[C@@H](O[C@@H]2[C@@H](O)[C@H](O[C@H]3O[C@H]([C@@H](C)NC)CC[C@H]3N)[C@@H](N)C[C@H]2N)OC[C@]1(C)O` [Gentamicin Sulfate] to `CC(=O)O[C@H]1C[C@@H]2CC[C@@H]3[C@H](CC[C@@]4(C)[C@H]3C[C@H]([N+]3(C)CCCCC3)[C@@H]4OC(C)=O)[C@@]2(C)C[C@@H]1[N+]1(C)CCCCC1` [Pancuronium dibromide], the “z-score of subpopulation abundance” value falls from -0.69 to -0.72.

Going from `CN1[C@@H]2C[C@@H](OC(=O)[C@H](CO)c3ccccc3)C[C@H]1[C@@H]1O[C@@H]12` [Scopolamine HBr trihydrate] to `CN1[C@@H]2CC[C@H]1C[C@@H](OC(=O)C(CO)c1ccccc1)C2` (some centres undefined) [Atropine sulfate monohydrate], the “z-score of subpopulation abundance” value falls from -0.05 to -0.27.

First: CC[C@@H](C(N)=O)N1CCCC1=O [Levetiracetam]
Second: NC(=O)CN1CCCC1=O [Piracetam]
The “z-score of subpopulation abundance” value of the first is lower: -0.12 for the first, 1.72 for the second.

Going from `C=CCN1C[C@H](C(=O)N(CCCN(C)C)C(=O)NCC)C[C@@H]2c3cccc4[nH]cc(c34)C[C@H]21` [Cabergoline] to `CCN1CC2(OC(=O)c3ccccc3NC(C)=O)CCC(OC)C34C1C(CC23)C1(O)CC(OC)C2CC4C1(O)C2OC` (centres undefined) [Lappaconitine], the “z-score of subpopulation abundance” value rises from -0.37 to 0.34.

Going from `Nc1ccncc1` [4-Aminopyridine] to `C[CH2][Hg][S]c1ccccc1C(=O)[O-].[Na+]` [Thimerosal], the “z-score of subpopulation abundance” value rises from -0.37 to 14.9.

First: Oc1cc(Cl)ccc1Oc1ccc(Cl)cc1Cl [Triclosan]
Second: CC(C)=CCOc1c2occc2cc2ccc(=O)oc12 [Imperatorin]
The “z-score of subpopulation abundance” value of the first is lower: -1.9 for the first, -1.03 for the second.

First: O=[N+]([O-])C(Br)(CO)CO [Bronopol]
Second: COC(=O)C1=CCCN(C)C1 [Arecoline HBr]
The “z-score of subpopulation abundance” value of the first is lower: -0.53 for the first, -0.03 for the second.

First: C[N+](C)(C)CCCCCCCCCC[N+](C)(C)C [Decamethonium Bromide]
Second: O=c1cccc2n1C[C@@H]1CNC[C@H]2C1 [Cytisine]
The “z-score of subpopulation abundance” value of the first is higher: 0.18 for the first, -0.61 for the second.
